Data published in PubChem BioAssay (NCI).
Compounds without any hit were thinned out: in the full panel of roughly 83,000, 20% have a hit.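 Method: cells in 96-well plates; compound added at one concentration; 48 h incubation; percent growth measured; values under 10 scored active.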 Unmarked numbers belong to inactive results. Active and inactive are the calls of the source.

Columns and labels:
Experiment in all cases: NCI-60 one-dose screen, 48 h (100 = growth as untreated, 0 = no growth, -100 = all killed)
Conditions in all cases: 10 µM unless noted
HCT-15 colon = test system: HCT-15 colon
HT29 colon = test system: HT29 colon
SNB-75 CNS = test system: SNB-75 CNS
SNB-19 CNS = test system: SNB-19 CNS
U251 CNS = test system: U251 CNS
PC-3 prostate = test system: PC-3 prostate
SK-MEL-5 melanoma = test system: SK-MEL-5 melanoma
UACC-62 melanoma = test system: UACC-62 melanoma
LOX IMVI melanoma = test system: LOX IMVI melanoma
SK-MEL-28 melanoma = test system: SK-MEL-28 melanoma

Row | Compound | growth (HCT-15 colon) | growth (HT29 colon) | growth (SNB-75 CNS) | growth (SNB-19 CNS) | growth (U251 CNS) | growth (PC-3 prostate) | growth (SK-MEL-5 melanoma) | growth (UACC-62 melanoma) | growth (LOX IMVI melanoma) | growth (SK-MEL-28 melanoma)
1 | COc1ccc(C/C(C)=C(\c2ccc(O)cc2)c2ccc(OCCCN(C)C)cc2)cc1 | 89.7% | 77.6% | 84.1% | 100% | 80.5% | 83.4% | 98.4% | 108% | 88.9% | 112%
2 | CN(C)CCCn1c2nc(=O)[nH]c(=O)c-2nc2cc(Cl)c(Cl)cc21 | 87% | 20.9% | 99.9% | 100% | 55.2% | 60.2% | 78.3% | 97.9% | 41.2% | 
3 | Cc1ccc(-c2nc(SCC(=O)c3ccc(C#N)cc3)[nH]c(=O)c2C#N)cc1 | 105% | 97.9% | 87.5% | 106% | 100% | 104% | 114% | 99.2% | 92.9% | 103%
4 | COc1ccc(-c2nnc3n(C)c(=O)c4ccccc4n23)cc1O | 22.9% | 18.8% | 9.51% (active) | 24.3% | 15.1% | 17.9% | 19% | 14.2% | 39.1% | 50.9%
5 | N=C(N)SCc1c2ccccc2c(CSC(=N)N)c2ccccc12 | 93.9% | 65.9% | 89.5% | 111% | 61.1% | 61.8% | 68.9% | 72.9% | 55.7% | 99%
6 | Nc1nc(CSc2n[nH]c(N)n2)nc(Nc2ccccc2)n1 | 94.2% | 106% | 82.2% | 101% | 99.9% | 101% | 101% | 91.9% | 98.3% | 
7 | O=[N+]([O-])c1cc(C(F)(F)F)ccc1Sc1ccc(C(F)(F)F)cc1[N+](=O)[O-] | 71.2% | 18.5% | 86% | 91.5% | 83.9% | 84.6% | 82.7% | 77.8% | 28.1% | 80.6%
8 | N=C(N)c1ccc(-c2ccc(-c3ccc(Cl)c(Cl)c3)s2)cc1 | -62.5% (active) | 6.02% (active) | 103% | -23.8% (active) | -65.9% (active) | -24.1% (active) | 94.8% | 88.6% | -71.3% (active) | 
9 | Cc1ccc(-c2nc3nc(-c4ccc(Br)cc4)nc(N4CCCNCC4)c3o2)cc1 | -84.5% (active) | -85.3% (active) | 96.2% | -47.3% (active) | -76.6% (active) | -52% (active) | 92.6% | 101% | -85.1% (active) | 
10 | CCCCn1c(C(=O)c2c[nH]c3ccccc23)n[nH]c1=S | 99% | 99.8% | 81.2% | 100% | 100% | 93.8% | 99.9% | 81.7% | 96.4% | 
11 | Cc1c(O)c(O)cc2c3c(oc12)CC(c1ccc2c(c1)OCO2)CC3=O (stereo unspecified) | 64.5% | 94.3% | 87.8% | 101% | 100% | 81.1% | 82.1% | 53.4% | 59.7% | 105%
12 | CC1(C)C(N)=Nc2cc(OCCCCN3Cc4ccccc4C3)c(OCC3CC3)cc21 | 36.2% | 27.6% | 78.9% | 81.9% | 56.3% | 98.5% | 57.7% | 82.7% | 26.4% | 54.4%
13 | COc1cc(/C=C2\CCC/C(=C\c3cc(CN4CCCC4)c(O)c(OC)c3)C2=O)cc(CN2CCCC2)c1O | 16.3% | -46.2% (active) | 20.3% | 44.7% | 25.3% | 31.2% | 71.1% | 88.6% | 9.9% (active) | 92.2%
14 | COc1cc2nc3cc([N+](=O)[O-])ccc3c(NCCNCC(C)(C)O)c2cc1OC | 17% | -11.7% (active) | -55.7% (active) | -10.5% (active) | -23.6% (active) | -35.6% (active) | -71.3% (active) | -48.6% (active) | -40.9% (active) | -25.7% (active)
15 | Nc1nc2ccccc2c2c(=O)c3ccc(Cl)cc3sc12 | 101% | 98% | 96.3% | 102% | 84.8% | 89.9% | 104% | 92.5% | 98% | 110%
16 | Cn1cc2c(=O)nc3c(-c4nc5ccccc5[nH]4)n[nH]n3c2n1 | 80.1% | 89.7% | 93.4% | 95.8% | 89.6% | 67.1% | 53.1% | 70.6% | 72.5% | 
17 | O=C1c2cc3c(cc2-c2c1c1ccc(Cl)cc1c(=O)n2CCCn1ccnc1)OCO3 | 7.3% (active) | -62.9% (active) | 0.456% (active) | 17.3% | -33.1% (active) | 19.9% | -93% (active) | -57.7% (active) | -76.8% (active) | 
18 | COc1ccc(/C=N/NC(=O)CN2CCN(c3cc4c(cc3F)c(=O)c(C(=O)O)cn4C3CC3)CC2)cc1O | 109% | 96.1% | 106% | 94.4% | 95.3% | 93% | 89.8% | 97.6% | 97.9% | 
19 | COc1ccc(-c2cc(-c3cccnc3)nc3sc4c(Cl)nnnc4c23)cc1OC | 69.9% | 87.9% | 81.5% | 95.6% | 92.1% | 81.1% | 84.4% | 81% | 36.4% | 112%
20 | O=C(N/N=C/c1ccc(O)cc1O)c1cccc(Nc2ccnc(C(F)(F)F)c2)c1 | 27.3% | 41.6% | 32.2% | 35.5% | 32.1% | 61% | 33.7% | -8.61% (active) | 13.7% | 31.1%
21 | CN(Cc1ccccc1)c1nc(Cl)c(C2CC(c3ccc4c(c3)OCO4)=NN2c2cc(Cl)cc(Cl)c2)s1 (stereo unspecified) | 98.7% | 97.8% | 78.5% | 106% | 98.1% | 93.5% | 97.4% | 96.6% | 96.6% | 99%
22 | COc1ccc(/C=C(\C#N)c2cc3ccccc3[nH]2)cc1 | 14% | 8.16% (active) | 18.6% | 39.7% | 18.7% | 51% | 22.2% | 31.4% | 30.3% | 49.5%
23 | COc1cc(-c2[nH]ncc2Nc2ccc(Cl)cc2)cc(OC)c1OC | 59.7% | 74.2% | 59.8% | 74.2% | 68.9% | 59.9% | 43.6% | 40% | 55.8% | 
24 | COCCn1cc(-c2csc(-c3cn(C)c4ccc(F)cc34)n2)c2cccnc21 | 27.9% | 35.5% | 76.4% | 82.6% | 65.5% | 46.5% | 72.7% | 79.9% | 25.8% | 79.8%
25 | O=C(Nc1ncc(Cc2cccc(C(F)(F)F)c2)s1)c1ccc2c(c1)OCCO2 | 8.27% (active) | 4.83% (active) | 25.5% | 42.9% | 16.7% | 28.3% | -21.5% (active) | 39.9% | 40.8% | 73.1%
26 | COc1nc(=O)n(C2C=CC(=O)O2)cc1F (stereo unspecified) | 58.5% | 55.8% | 90.2% | 97.8% | 103% | 110% | 94.9% | 59.7% | 64.9% | 96%
